Laboratory results reported in the supplement of paper PMC10981050.
Where “and” joins values, the source holds several entries; their conditions need not be identical. Equal entries are not always repeated. Structures can show the parent of a compound that is named as a salt.

Key:
Assay in all cases: cell viability relative to vehicle control; higher = less cytotoxic
Conditions in all cases: 10 µM
K562 = test system: K562
In short: (§1)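 Mutant clones made by CRISPR editing and their isogenic wild-type counterparts, from four leukaemia lines, were exposed to a single 10 µM dose of each library compound for 48 h. The supernatant was then removed and CellTiter-Glo luminescence was read. Viability was reported as percent of the on-plate vehicle control.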

MARIMO = test system: MARIMO
In short: as §1

MOLM14 = test system: MOLM14
In short: as §1

OCI-AML2 = test system: OCI-AML2
In short: as §1

Row | Compound | cell viability (K562; SRSF2 genotype: SRSF2 P95H/wt) | cell viability (K562; SRSF2 genotype: SRSF2 wt/wt) [%] | cell viability (MARIMO; SRSF2 genotype: SRSF2 P95H/wt) [%] | cell viability (MARIMO; SRSF2 genotype: SRSF2 wt/wt) [%] | cell viability (MOLM14; SRSF2 genotype: SRSF2 P95H/wt) [%] | cell viability (MOLM14; SRSF2 genotype: SRSF2 wt/wt) [%] | cell viability (OCI-AML2; SRSF2 genotype: P95H/wt) [%] | cell viability (OCI-AML2; SRSF2 genotype: wt/wt) [%]
1 | OC[C@H]1O[C@@](CO)(O[C@H]2O[C@H](CO)[C@@H](O)[C@H](O)[C@H]2O)[C@@H](O[C@H]2O[C@H](CO)[C@@H](O)[C@H](O)[C@H]2O)[C@@H]1O [D-(+)-Melezitose] | 100% | 97.6 | 105 | 115 | 98.5 | 107 | 95.1 | 95.5
2 | Nc1nc(F)nc2c1ncn2[C@@H]1O[C@H](COP(=O)(O)O)[C@@H](O)[C@@H]1O [Fludarabine Phosphate (Fludara)] | 105% and 112% | 98.7 | 64.2 | 84.9 | 88.1 | 101 | 6.47 | 10.8
3 | Nc1[nH]cnc2ncnc1-2 [Adenine sulfate] | 108% and 94.6% | 99.3 | 94.7 | 103 | 93.5 | 99.7 | 102 | 112
4 | COc1ccc(/C=C/c2cc(OC)cc(=O)o2)cc1 [Yangonin] | 108% and 102% | 104 | 97.7 | 99.3 | 115 | 114 | 94.1 | 98.2
5 | Cn1c([N+](=O)[O-])cnc1COC(N)=O [Ronidazole] | 95.1% and 89% | 92.3 | 97.3 | 97.3 | 96 | 99.5 | 90.8 | 102
6 | CCn1c(=O)c2c(nc(/C=C/c3ccc(OC)c(OC)c3)n2C)n(CC)c1=O [Istradefylline (KW-6002)] | 90.7% and 83.8% | 85.1 | 81.1 | 95.3 | 96.5 | 97.6 | 117 | 92.4
7 | COc1ccc(/C=C/c2cc(O)cc(O)c2)cc1O [Rhapontigenin] | 95.7% and 103% | 105 | 101 | 97.9 | 119 | 109 | 94.2 | 86.2
8 | NC[C@H](O)c1ccc(O)c(O)c1 [Noradrenaline bitartrate monohydrate (Levoph] | 86.5% and 94.4% | 98.2 | 92.6 | 94.3 | 85.7 | 93.7 | 96.7 | 103
9 | CN(C(=O)CNC(=O)/C=C/c1cccc(Cl)c1)C1CCS(=O)(=O)CC1 | 35.4% and 33% | 28.4 | 103 | 104 | 105 | 86 | 101 | 104
10 | CC(C)n1c(=O)n(C)c2cnc3cc(F)c(-c4ccc(OCCCN5CCCCC5)nc4)cc3c21 | 71.3% and 72.9% | 75.9 | 60 | 61 | 30.9 | 32 | 32.7 | 37
11 | Cc1cc(C(C)(C)C)cc(C)c1CC1=NCCN1 [Xylometazoline HCl] | 92.4% and 97.6% | 99.5 | 95.4 | 105 | 102 | 103 | 93.4 | 99.7
12 | CN1C(C(=O)Nc2ccccn2)=C(O)c2sc(Cl)cc2S1(=O)=O [Lornoxicam (Xefo)] | 94.3% and 91.8% | 87.5 | 87.2 | 95.8 | 91 | 87.8 | 92.8 | 94.5
13 | CO[C@H]1/C=C/O[C@@]2(C)Oc3c(C)c(O)c4c(O)c(cc(O)c4c3C2=O)NC(=O)/C(C)=C\C=C\[C@H](C)[C@H](O)[C@@H](C)[C@@H](O)[C@@H](C)[C@H](OC(C)=O)[C@@H]1C [Rifamycin sodium salt] | 35.1% and 16.3% | 13 | 4.5 | 7.05 | 0.49 | 0.44 | 0.38 | 0.42
14 | CN1CCN(c2nc(C3=C(c4c[nH]c5ccccc45)C(=O)NC3=O)c3ccccc3n2)CC1 [Sotrastaurin (AEB071)] | 88.8% and 91.3% | 81.6 | 72.4 | 80.5 | 30.8 | 21.6 | 32.8 | 50.3
15 | COC(=O)c1ccc(O)c(OC)c1 [Methyl Vanillate] | 101% and 96.9% | 102 | 90.7 | 104 | 103 | 103 | 95.2 | 107
16 | CN(C)CCCN1c2ccccc2Sc2ccc(Cl)cc21 [Chlorpromazine HCl] | 75.5% and 73.7% | 65.6 | 40.4 | 44.1 | 40.7 | 43.7 | 25.3 | 28.6
17 | Nc1nc(CC(=O)Nc2ccc(CCNC[C@H](O)c3ccccc3)cc2)cs1 [Mirabegron (YM178)] | 102% and 111% | 107 | 103 | 114 | 101 | 103 | 110 | 93.1
18 | N[C@@H](CC(=O)N1CCn2c(nnc2C(F)(F)F)C1)Cc1cc(F)c(F)cc1F [Sitagliptin phosphate monohydrate] | 97.7% and 96.1% | 102 | 98.1 | 110 | 102 | 103 | 109 | 117
19 | COC1=C2C[C@@H](C)C[C@H](OC)[C@H](O)[C@@H](C)/C=C(\C)[C@H](OC(N)=O)[C@@H](OC)/C=C\C=C(/C)C(=O)NC(=CC1=O)C2=O [Geldanamycin] | 15.4% and 22.8% | 24.4 | 26.4 | 19.1 | 1.24 | 1.11 | 1.59 | 10.6
20 | COc1cc2c(cc1O)CC[C@@H]1[C@@H]2CC[C@]2(C)[C@@H](O)CC[C@@H]12 [2-Methoxyestradiol] | 14% and 27.1% | 29.9 | 10.4 | 10.9 | 7.93 | 2.27 | 6.68 | 13.6
21 | N[C@@H](CS)C(=O)O [L-Cysteine HCl] | 87.6% and 82.9% | 82.4 | 89 | 97.7 | 89.1 | 87.8 | 89.1 | 94.3

Row | Compound | cell viability (K562; SRSF2 genotype: SRSF2 P95H/wt) | cell viability (K562; SRSF2 genotype: SRSF2 wt/wt) [%] | cell viability (MARIMO; SRSF2 genotype: SRSF2 P95H/wt) [%] | cell viability (MARIMO; SRSF2 genotype: SRSF2 wt/wt) [%] | cell viability (MOLM14; SRSF2 genotype: SRSF2 P95H/wt) [%] | cell viability (MOLM14; SRSF2 genotype: SRSF2 wt/wt) [%] | cell viability (OCI-AML2; SRSF2 genotype: P95H/wt) [%] | cell viability (OCI-AML2; SRSF2 genotype: wt/wt) [%]
22 | O=C1NC(=O)C(c2ccccc2)(c2ccccc2)N1 [Phenytoin (Lepitoin)] | 98.1% and 111% | 99.6 | 107 | 103 | 100 | 103 | 105 | 91.6
23 | O=C(O)/C=C/c1ccc(Cn2ccnc2)cc1 [Ozagrel HCl] | 97.6% | 96.3 | 92.8 | 109 | 98.8 | 103 | 92.6 | 105
24 | O=c1c(-c2ccc(O)cc2)coc2cc(O)ccc12 [Daidzein] | 99.3% and 97.8% | 97.8 | 95.4 | 96.9 | 93.4 | 96.7 | 92.9 | 102
25 | C#CCC(Cc1cnc2nc(N)nc(N)c2n1)c1ccc(C(=O)N[C@@H](CCC(=O)O)C(=O)O)cc1 (stereo partly specified) [Pralatrexate(Folotyn)] | 98.1% and 106% | 45.8 | 109 | 108 | 102 | 73.9 | 98.6 | 104
26 | COc1ccc(Oc2cc(C)c(-c3csc(NC(=O)c4ccncc4)n3)c(C)c2)cc1 | 43.7% and 37.3% | 36.9 | 37.8 | 37.6 | 42.4 | 25.9 | 47.8 | 32.2
27 | NC[C@@](O)(c1ccc(Cl)cc1)c1ccc(-c2cn[nH]c2)cc1 | 34.7% and 19.4% | 13 | 52.9 | 56.4 | 29.3 | 25.6 | 13.8 | 17.4
28 | CC[C@@H](C)Nc1cc(C(=O)N[C@H]2C[C@H]3CC[C@@H](C2)N3c2ccc(C(=O)C3CC3)cn2)c(C)cc1C(N)=O | 19.1% and 26.9% | 23 | 32.8 | 28.5 | 2 | 2.43 | 14.2 | 21
29 | O=C1C=C2C=C[C@@H](O)[C@H](O)[C@H]2O1 [Griffonilide] | 101% | 96.4 | 98.7 | 104 | 99.3 | 97.2 | 103 | 100
30 | O=C(C=CC=Cc1ccccc1)CCc1ccccc1 [Alnustone] | 105% and 100% | 91.8 | 92 | 87.5 | 88.1 | 87.4 | 76.6 | 95.6
31 | O=S(=O)(c1cccc2cnccc12)N1CCCNCC1 [Fasudil HCl (HA-1077)] | 97.2% and 90.4% | 94 | 81.6 | 92.8 | 75 | 94.4 | 70.3 | 75.3
32 | CC(C)N(CC[C@H](c1ccccc1)c1cc(CO)ccc1O)C(C)C | 89.7% and 94% | 98.4 | 88.3 | 90.7 | 93.3 | 97.9 | 93.5 | 90.9
33 | CC1(C)CC[C@]2(NC(=O)C(C)(F)F)CC[C@]3(C)[C@H](C(=O)C=C4[C@@]5(C)C=C(C#N)C(=O)C(C)(C)[C@@H]5CC[C@]43C)[C@@H]2C1 [Omaveloxolone (RTA-408)] | 9.19% and 4.65% | 5.62 | 1.12 | 0.48 | 0.3 | 0.25 | 0.23 | 0.32
34 | CC(=O)NS(=O)(=O)c1ccc(N)cc1 [Sulfacetamide Sodium] | 96.5% and 94.7% | 101 | 96.3 | 101 | 101 | 101 | 108 | 96.6
35 | O=C1NC(=O)C(c2ccccc2[N+](=O)[O-])=C1Nc1ccc(O)c(Cl)c1 | 107% and 104% | 104 | 98.5 | 91.9 | 90.7 | 107 | 122 | 120
36 | CCc1ccc(OCc2ccccc2C(=O)Nc2ccc3nc(C)cc(N)c3c2)cc1 | 0.54% and 0.5% | 0.47 | 0.43 | 0.59 | 0.48 | 0.57 | 0.44 | 0.53
37 | COc1ccccc1C(=O)Nc1cc2c(cc1N1CCCC1)n(C)c(=O)n2C | 91.5% and 100% | 92 | 84.1 | 95.3 | 79.4 | 83.4 | 63.5 | 69.2
38 | CC(C)=CCC[C@](C)(O[C@@H]1O[C@H](CO[C@@H]2O[C@H](CO)[C@@H](O)[C@H](O)[C@H]2O)[C@@H](O)[C@H](O)[C@H]1O)[C@H]1CC[C@]2(C)[C@@H]1[C@H](O)C[C@@H]1[C@@]3(C)CC[C@H](O[C@@H]4O[C@H](CO)[C@@H](O)[C@H](O)[C@H]4O[C@@H]4O[C@H](CO)[C@@H](O)[C@H](O)[C@H]4O)C(C)(C)[C@@H]3CC[C@]12C [Ginsenoside Rb1] | 103% and 102% | 105 | 103 | 112 | 103 | 102 | 101 | 111
39 | CCCC(CCC)C(=O)O [Valproic acid sodium salt (Sodium valproate)] | 95% and 89.8% | 102 | 84.2 | 91.5 | 93.2 | 93.7 | 89.8 | 95.9
40 | OC[C@@H](O)CN1CCN(c2ccccc2)CC1 [Levodropropizine] | 90.9% and 91% | 83.9 | 85.1 | 96.5 | 92.5 | 91.6 | 94.5 | 96
41 | Oc1cc2c(cc1O)[C@@H]1c3ccc(O)c(O)c3OC[C@]1(O)C2 [Hematoxylin (Hydroxybrazilin)] | 97% and 94.6% | 94.1 | 95.7 | 98.5 | 99.8 | 99.7 | 101 | 98.4
42 | Cc1cccc2c3c(ccc12)C1=C(C(=O)C3=O)[C@@H](C)CO1 [Dihydrotanshinone I] | 3.54% and 3.11% | 2.64 | 7.76 | 7.12 | 0.56 | 0.4 | 0.43 | 2.86
